# Results reported in PubChem BioAssay (Tox21).
# Several values for one entry are separate records, joined by “and”; a condition that tells them apart may be missing. Equal values may be shown once. Results filed as inconclusive are left out. A number with no mark means an inactive call. Activity calls are given as the source filed them. The call rests on the fitted dose curve; in most records, active means well fitted activation curve with a large enough effect in the repeat runs; inconclusive means weak or mixed curves; inactive means flat fitted curve, though single readings scatter.
# Test: A CellTox Green Cytotoxicity Assay to monitor cytotoxicity in HepG2 cells - 40 hour (AID 1224879); further: nearly all actives have a fitted effect of over 40% in size
# Conditions: CellTox Green fluorescence; series mostly up to 76.8 µM; cytotoxicity increase: at the top concentration
# Source text: National Center for Advancing Translational Sciences [NCATS]
# NIH Chemical Genomics Center [NCGC]
# U.S. Environmental Protection Agency [EPA]
# National Institutes of Environmental Health Sciences [NIEHS]
# National Toxicology Program [NTP]
# Cell-based models are critical for drug discovery. Determining the natural cytotoxic effects resulting from test compounds is an essential research activity. A CellTox Green Cytotoxicity Assay to monitor cytotoxicity in real time of continues cell culture during 40 hours of the compound treatment was used to screen Tox21 10K library compounds in HepG2 cells. CellTox Green Cytotoxicity Assay is a nonlytic, homogeneous, biofluorescent method to measure cytotoxicity in cell culture after experimental manipulation. The assay system uses a proprietary asymmetric cyanine dye that is excluded from viable cells but preferentially stains the dead cell's DNA. […] Viable cells produce no appreciable increases in fluorescence. Therefore, the fluorescence signal produced by the binding interaction with dead cell DNA is proportional to cytotoxicity.
# The mixture of HepG2 cell suspension and reagents were dispensed at 600cells/6 ul/well in 1536-well tissue culture treated black solid bottom plates using a Multidrop dispenser. After the assay plates were incubated at a 37 C/5% CO2 incubator for 5 hours, 23 nL of compounds dissolved in DMSO, positive and negative controls was transferred to the assay plate by a pintool work station. The plates were incubated at 37 C for 40 hours. The fluorescence intensity were measured at 0h, 8h, 16h, 24h, 32h and 40h time points using ViewLux plate reader during compound treatment.
# On the % scale 0 is the no-effect control and ±100 the full control effect; potency means the concentration at half of the fitted maximal effect.
SMILES,cytotoxicity increase,Potency
CC(=O)CCC(C)=O,-12.2%,
CCOP(=S)(OCC)SCSCC,-0.977%,
CO[C@@H]1[C@H](OC(=O)NC(=O)CCl)CC[C@]2(CO2)[C@H]1[C@@]1(C)O[C@@H]1CC=C(C)C,-2% [at 15.8 µM],
CO/C=C(/C(=O)OC)c1ccccc1COc1cccc(C(F)(F)F)n1,8.03%,
CC(C)(CCl)C(=O)Cl,-3.2%,
CS/C(C)=N/OC(=O)N(C)SN(C)C(=O)O/N=C(\C)SC,,54.9 µM (active)
CCOC(=O)[C@]1(c2ccccc2)Oc2ccccc2[C@@H]1N,-2.04%,
Cc1cc(=O)[nH]o1,-0.0277%,
CCCCCC[N+](=O)[O-],-3.87%,
C(=NC1CCCCC1)=NC1CCCCC1,,9.84 µM (active) and 11 µM (active)
O=C(C(Cl)(Cl)Cl)C(Cl)(Cl)Cl,-10.1%,
ClCc1ccccc1,-8.5%,
N#Cc1ccc(Cl)cc1,-14.7%,
CNP(=O)(OC)Oc1ccc(C(C)(C)C)cc1Cl (stereo not given),,54.9 µM (active)
C=C(C#N)CCC#N,1.7%,
O=S(=O)(Cl)c1ccccc1,-9.4%,
CN(N=O)c1ccc([N+](=O)[O-])cc1,,43.6 µM (active)
CCOC(=O)C(Cl)C(C)=O (stereo not given),,24.8 µM (active)
CCCCC(O)(Cn1cncn1)c1ccc(Cl)cc1Cl (stereo not given),,48.9 µM (active)
CC1(C)[C@H](C=C(Cl)Cl)[C@@H]1C(=O)O[C@@H](C#N)c1cccc(Oc2ccccc2)c1,-6.88%,

SMILES,cytotoxicity increase,Potency
CO/N=C(/C(=O)OC)c1ccccc1COc1ccccc1C,9.99%,
CCC(Br)(CC)C(=O)NC(N)=O,-0.369%,
CCOP(=O)(OCC)O/C(=C/Cl)c1ccc(Cl)cc1Cl,16.2%,
CCC(Cl)CCl (stereo not given),-0.36%,
CCOP(=S)(OCC)SCn1nnc2ccccc2c1=O,-13.5%,
O=C(CCl)c1ccc(Cl)cc1Cl,,23.9 µM (active)
II,,38.9 µM (active)
CCOP(=S)(Oc1ccc([N+](=O)[O-])cc1)c1ccccc1 (stereo not given),-10.4%,
COc1cc(CC(C)N)cc2c1OCO2 (stereo not given),1.24%,
N#CCc1ccccc1,-3.88%,
COP(=S)(OC)Oc1cc(Cl)c(I)cc1Cl,1.57%,
CC1CC(CC2CCC(N)C(C)C2)CCC1N (stereo not given),13.7%,
Cl/C=C\C[N+]12CN3CN(CN(C3)C1)C2,-3.71%,
Cc1ccc(-c2c(Cl)nc(C#N)n2S(=O)(=O)N(C)C)cc1,17.4%,
CC(C)N(CCC(C(N)=O)(c1ccccc1)c1ccccn1)C(C)C (stereo not given),-13.4% [at 35.3 µM],
Sc1ccccc1Cl,24.2% [at 35.3 µM],
CN1C(=O)C(O)N=C(c2ccccc2)c2cc(Cl)ccc21 (stereo not given),1.23%,
O=C(CBr)OCc1ccccc1,-10.9%,
CCCCCCC#N,0.974%,
Cc1ccc(N)cc1C,-6.25%,
